High-throughput results (PubChem BioAssay)
Only some compounds are listed: those with a hit (about 2.3% of all), similar ones and a draw of the others.
M1 ag: human M1 muscarinic receptor agonism; CHO-K1 hM1, Fluo-8 calcium fluorescence, agonist mode; 0% DMSO, 100% acetylcholine EC100; activation, % at 3 µM; actives 0.33% (n = 360,000); AID 588814;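 active = activation above the run's mean compound activation plus 3 SD, cut at about 16% in these data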;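 note: peak over basal fluorescence ratio within a 140 s kinetic read after compound addition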
Target sequence (P11229 whole entry, looked up): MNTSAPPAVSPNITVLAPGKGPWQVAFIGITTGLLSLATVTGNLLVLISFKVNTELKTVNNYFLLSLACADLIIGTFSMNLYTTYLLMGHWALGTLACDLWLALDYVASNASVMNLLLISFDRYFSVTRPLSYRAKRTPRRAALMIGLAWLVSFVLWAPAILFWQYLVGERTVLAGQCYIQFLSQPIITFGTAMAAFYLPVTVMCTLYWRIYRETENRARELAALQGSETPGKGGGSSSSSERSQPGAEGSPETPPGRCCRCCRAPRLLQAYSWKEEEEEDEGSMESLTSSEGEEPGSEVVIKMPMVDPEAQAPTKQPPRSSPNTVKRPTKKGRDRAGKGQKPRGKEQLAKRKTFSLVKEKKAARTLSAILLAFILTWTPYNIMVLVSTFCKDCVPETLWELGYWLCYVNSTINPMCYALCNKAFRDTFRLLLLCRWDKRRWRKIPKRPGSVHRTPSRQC
M1 PAM parental: nonselective activator or artifact in parental CHO-K1 calcium assay; actives 0.02% (n = 360,000); activation, % at 3 µM; ATP EC20, Fluo-8 calcium fluorescence; 0% at ATP EC20, 100% at ATP max;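 active = activation above the run cutoff, the mean activation of all test compounds plus 3 SD, cut at about 40% in these data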;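 note: peak over basal fluorescence ratio in a 140 s read after ATP addition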
M1 ag parental: counter-screen for M1 agonists: effect in parental CHO-K1 cells | AID 602248 | actives 0.48% (n = 360,000) | Fluo-8 calcium fluorescence; scaled to maximal ATP response, vehicle zero | activation, % at 3 µM; in the data active = activation above about 15%;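 note: untransfected CHO-K1 host cells lacking M1 receptor as counterscreen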
CHO-K1 Ca antag: nonselective inhibitor or artifact in parental CHO-K1 cells; ATP-induced calcium, Fluo-8 fluorescence; inhibition, % at 3 µM; actives 0.6% (n = 360,000);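 active = inhibition above a per-plate cutoff, the plate's mean sample inhibition plus 3 SD, cut at about 24% in these data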;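 note: 0% = DMSO plus EC80 ATP and 100% = DMSO alone without ATP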
M1 antag: blocks human M1 muscarinic receptor. P11229. CHO-K1 hM1, Fluo-8 calcium fluorescence, ACh EC80 antagonist. inhibition, % at 3 µM. actives 1.3% (n = 360,000). AID 588852;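 active = percent inhibition above its own plate's cutoff, namely the mean of that plate's compound wells plus 3 SD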;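 note: peak over basal fluorescence ratio during 140 s after agonist addition; 0% = ACh EC80 plus DMSO and 100% = DMSO alone without agonist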
CHRM1 PAM: human CHRM1 positive allosteric modulation; P11229; CHO-K1 hM1, Fluo-8 calcium fluorescence, ACh EC20; 0% = ACh EC20, 100% = maximal ACh; activation, % at 3 µM; actives 0.088% (n = 360,000); AID 588819; in the data active = activation above about 19%, passing the limit was not always enough
The depositor's hits bear a star; . = no result given.

SMILES	M1 ag	M1 PAM parental	M1 ag parental	CHO-K1 Ca antag	M1 antag	CHRM1 PAM
CCCNC(=O)c1nnsc1S(=O)c1ccc(Cl)cc1 (stereo unspecified)	-5	23	8	-3	5	-4
Cc1ccc(C)c(OCCn2cc(C(=O)O)c3ccccc32)c1	-1	14	5	-7	0	-5
CC1=C(C(=O)c2ccccc2)C(c2cccc([N+](=O)[O-])c2)NC(=S)N1 (stereo unspecified)	-6	4	1	-11	2	-1
COc1cc(CNC(=O)Nc2cccn3nc(COCCO)nc23)cc(OC)c1OC	-2	-1	0	-11	-21	11
O=C(N1CCN(CCO)CC1)N1c2ccccc2C=Cc2ccccc21	-6	28	0	-14	31*	-15
Fc1ccc2[nH]c3c(N4CCN(c5ccccc5)CC4)ncnc3c2c1	7	-5	11	27*	54*	-18
CCOC(=O)c1ccc(-n2c(O)c(/C=N/NC(=O)C3COc4ccccc4O3)c3ccccc3c2=O)cc1 (stereo unspecified)	1	15	6	-9	3	-5
O=C(NNC(=O)c1ccncc1)Nc1ccc(N=Nc2ccccc2)cc1	18*	-2	0	-4	-13	15
O=Nc1c(O)n(Cc2ccc(Cl)c(Cl)c2)c2ccccc12	19*	21	1	-10	-23	25*
CCN1C(=O)c2ccccc2S(=O)c2ccc(C(=O)N3CCOCC3)cc21 (stereo unspecified)	-7	7	18*	0	7	-5
CC(=O)c1ccc(NC(=O)c2ccc(S(=O)(=O)N3CCCC3)cc2)cc1	-7	-13	1	20	13	-10
N#CC1=C(N)OC2=C(C(=O)CCC2)C1c1cc2c(cc1Cl)OCO2 (stereo unspecified)	-7	-24	0	24*	-8	7
COc1ccc(Cc2nnc(Cl)c3ccccc23)cc1OC	3	10	4	-10	-3	2
CN(C(=O)c1ccc(NC(=O)Cc2ccccc2)cc1)c1ccccc1	0	-12	3	3	2	-1
COCc1nc(-c2ccc(-c3ccccc3)nc2OC)no1	-3	16	0	-3	-20	8
O=C(N/N=C/c1ccccc1)c1ccc(CN2C(=O)c3cccc4cccc2c34)cc1	43*	18	1	-9	-8	10
CCN(CC)CCSc1nc(O)c(-c2ccccc2)c(=O)n1-c1ccccc1	-6	14	0	-15	-13	6
Cc1ccnc(NS(=O)(=O)c2ccc(NC(=O)Cc3ccccc3)cc2)n1	-4	-10	0	25*	4	0
CCOc1cccc2cc(C(=O)NCc3cccnc3)c(=O)oc12	-5	-9	0	-3	8	-5
O=S(=O)(c1ccc(Cl)cc1)N1CCNCC1	-3	19	0	-1	7	-1
CN(C)CC/C=C1\c2cc(Cl)ccc2Sc2cc(F)c(F)cc21	-5	15	2	-2	100*	-27
CN(Cc1ccccc1OCCO)CC1CCCN(CCc2ccc(Cl)cc2)C1 (stereo unspecified)	-9	-8	1	13	51*	-28
COC(=O)c1ccsc1NC(=O)CN1CCN(c2ccc(F)cc2)CC1	-2	13	2	-14	-23	1
COc1ccc(N2CCN(CC(=O)c3c[nH]c4ccccc34)CC2)cc1	0	-22	0	24*	-11	13
CCn1c(C)nc2c(C)[n+](CC(=O)c3ccc(Br)cc3)ccc21	-9	-17	0	24*	22	-17
SMILES	M1 ag	M1 PAM parental	M1 ag parental	CHO-K1 Ca antag	M1 antag	CHRM1 PAM
O=C1NC[C@@H](CCCCN2C[C@H](Cc3ccc(O)cc3)N(CC3CCCCC3)C(=O)C2=O)N(CCC2CCCCC2)C1=O	.	8	63*	-9	.	.
COc1ccc(C(CNc2ncnc3sccc23)N(C)C)cc1OC (stereo unspecified)	-8	6	1	-16	-11	7
CCOC(=O)c1sc(NC(=O)CSc2ncn[nH]2)c(C#N)c1C	0	22	18*	3	7	4
CCOCCC(=O)Nc1ccc2c(c1)c(=O)n(C)n2Cc1cccc(C(F)(F)F)c1	6	7	1	-13	-32	32*
O=C(NCc1ccccc1)C(c1ccccc1)N(Cc1cccs1)C(=O)c1cnccn1 (stereo unspecified)	1	11	6	15	43*	-7
COc1cccc(C(C)(O)c2nc(-c3ccc(N(C)C)cc3)cs2)c1 (stereo unspecified)	0	2	9	5	27	-14
O/C(=C\c1ccc2ccccc2n1)c1ccc(O)cc1O	3	6	7	-4	6	-2
Fc1ccc(-c2cnc3n2CCCCC3)cc1	-8	-11	1	14	39*	-19
CCOC(=O)Nc1ccc2c(c1)N(C(=O)CN(C)C)c1ccccc1S2	-8	27	1	-7	7	-15
Cc1cc(Br)ccc1OCCCCN1CCCCC1	-9	14	5	-5	42*	-26
CNc1cccc(-c2cccc(C(=O)N3CCOCC3)c2)n1	-3	0	1	-13	-13	6
O=C(O)Cn1cc(C(=S)N2CCOCC2)c2ccccc21	2	-6	0	-22	-27	27*
CCCCOc1ncnc2c1[nH]c1ccc(F)cc12	-3	-1	16*	28*	29	-7
O=[N+]([O-])c1ccc(NC(=S)NCc2ccc(F)cc2)cc1	8	-15	15	24*	28*	-12
CCN1CCN(CCCNC(=O)c2ccc3c(c2)NC(=O)c2ccccc2S3)CC1	-14	14	1	-8	15	-19
CN(C)c1ccc(/C=C(/C(=O)c2ccc(Cl)cc2Cl)n2cncn2)cc1	15	12	18*	8	8	-2
CNc1ccc2c3c(cccc13)C(=O)N(C)C2=O	313*	-13	98*	30*	73*	-35
